High-throughput results: PubChem, The Scripps Research Institute Molecular Screening Center
hcDAF12 agonist = activates DAF-12 receptor from parasite H. contortus; activation, % at 6.8 µM; 370,000 compounds, 1.4% hits; AID 652067; HEK293 hcDAF-12 lit1-tk-luc reporter, luminescence; 0% DMSO, 100% Δ7-dafachronic acid;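 active means activation above the mean of all tested compounds plus 3 SD, cut at about 5.5% in these data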;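 further: 100% = response to 3 µM Δ7-dafachronic acid high control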
SMARCA2 activ = SMARCA2 function activation, primary screen | AID 652017 | MG213 cells, MMTV-luciferase reporter, dexamethasone, overnight | activation, % at 9.1 µM | 370,000 compounds, 1% hits; in the data active means activation above about 7.8%;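 further: 0% = vehicle wells and 100% = reference activator wells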
DAX1 inh-1 = DAX1 (NR0B1) inhibition, primary screen. HEK293T StAR-luciferase reporter, SF-1/DAX-1 repression relief. inhibition, % at 6.8 µM. 370,000 compounds, 1.1% hits;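 active means inhibition above the mean over all tested compounds plus 3 SD, cut at about 3.6% in these data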;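 further: 0% = DAX-1 cells with DMSO and 100% = cells lacking DAX-1 with DMSO; higher inhibition means more luminescence from relief of DAX-1 repression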
DAX1 inh-2 = inhibitors of human orphan nuclear receptor DAX1 (NR0B1); P51843; HEK293 Gal4-DAX1 luciferase reporter, luminescence; inhibition, % at 6.75 µM; 340,000 compounds, 0.99% hits;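 active means inhibition above the mean over all tested compounds plus 3 SD, cut at about 4.2% in these data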;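 further: 0% = DAX1-transfected cells with DMSO and 100% = empty-vector control cells with DMSO; inhibition shows as a rise in luminescence from relieved DAX1 repression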
hgDAF12 agonist = hgDAF-12 agonism, primary luciferase screen. activation, % at 6.8 µM. 370,000 compounds, 1.8% hits. HEK293 GAL4-hgDAF12 UAS-luciferase reporter, agonist luminescence; normalized to butyrate control;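 active means activation above a cutoff set at the mean of all screened compounds plus 3 SD, cut at about 10% in these data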;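 further: 0% = DMSO wells and 100% = sodium butyrate wells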
ssDAF12 agonist = activators of S. stercoralis DAF-12 nuclear receptor. HEK293 ssDAF-12/GRIP1 lit1-tk-luc reporter, luminescence; % of 3 µM dafachronic acid response. activation, % at 6.8 µM. 370,000 compounds, 1% hits;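 active means activation above the mean over all tested compounds plus 3 SD, cut at about 0.9% in these data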;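 further: 0% = DMSO-only wells and 100% = 3 µM delta7-dafachronic acid wells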
SMARCA2 conf = SMARCA2 activation, confirmation screen; shares compounds with SMARCA2 activ; AID 652260; MG213 cells, MMTV-luciferase with dexamethasone, luminescence, overnight; MG213 cells expressing E1A, Rb sequestered; DMSO wells 0%, reference activator 100%; activation, % at 9.1 µM; 3,500 compounds, 30% hits;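 active means activation above its plate's cutoff, the mean activation of tested wells plus 3 SD, cut at about 7.9% in these data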
VP16 Luc act = activates GAL4-VP16 luciferase, flagging SMARCA2 activator hits; shares compounds with SMARCA2 activ; HEK293 GAL4-VP16 pG5luc reporter, luciferase luminescence; scaled: DMSO wells 0%, SAHA wells 100%; activation, % at 9.1 µM; 3,500 compounds, 41% hits; AID 686939;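 active means activation above the solvent-only control well mean plus 3 SD, averaged across control plates, cut at about 5.2% in these data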
LXRb hcDAF ctr = LXR-beta agonism as hcDAF-12 counter-screen; shares compounds with hcDAF12 agonist; HEK293 Gal4-LXR tk-luc reporter, luminescence, 24 h; normalized: DMSO 0%, positive control 100%; activation, % at 6.8 µM; 3,400 tested, under 10 active; AID 743027;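 active means mean percent activation of the reporter above a cutoff set as the average over tested compounds plus their standard deviation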
Target sequence (P55055 whole entry, looked up, the tested form may be a part): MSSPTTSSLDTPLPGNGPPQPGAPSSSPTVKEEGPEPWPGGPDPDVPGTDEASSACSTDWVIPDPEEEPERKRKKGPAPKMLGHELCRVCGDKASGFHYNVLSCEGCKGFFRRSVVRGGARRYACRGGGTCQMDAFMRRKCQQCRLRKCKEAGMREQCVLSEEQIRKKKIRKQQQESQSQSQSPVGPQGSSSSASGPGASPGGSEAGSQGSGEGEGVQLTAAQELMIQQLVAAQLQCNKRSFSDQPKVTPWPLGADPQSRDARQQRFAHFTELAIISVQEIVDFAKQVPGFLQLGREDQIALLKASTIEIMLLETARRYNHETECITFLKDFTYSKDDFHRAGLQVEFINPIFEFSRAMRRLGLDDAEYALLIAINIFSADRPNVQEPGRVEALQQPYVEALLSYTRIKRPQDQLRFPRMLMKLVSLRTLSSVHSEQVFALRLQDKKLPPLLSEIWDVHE
hcDAF12 ag = hcDAF-12 agonism, confirmation assay | shares compounds with hcDAF12 agonist | HEK293 hcDAF-12 lit1-tk-luc reporter, luminescence; % of Δ7-dafachronic acid response | activation, % at 6.8 µM | 3,400 compounds, 61% hits;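 active means mean activation across triplicate tests above the threshold derived from the earlier primary screen, cut at about 5.5% in these data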;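 further: 0% = DMSO only wells and 100% = 3 µM Δ7-dafachronic acid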
hgDAF12 conf = confirmation of H. glycines DAF-12 agonists. shares compounds with hgDAF12 agonist. 3,300 compounds, 80% hits. HEK293 GAL4-hgDAF12 luciferase reporter, agonist mode; percent of butyrate response. activation, % at 6.8 µM;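 active means mean activation over triplicate wells above the hit cutoff derived from the earlier primary screen, cut at about 11% in these data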;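 further: 0% = DMSO low control and 100% = 2 mM sodium butyrate high control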
LXR ag 2 = counter-screen for DAF-12 agonists: agonists of human LXR-beta. shares compounds with hgDAF12 agonist. HEK293 Gal4-LXR luciferase reporter, 24 h. activation, % at 6.8 µM. 3,300 tested, under 10 active;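 active means mean activation of the triplicate above a set limit carried over from the primary screen, none filed active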
An asterisk follows results filed as active; . = no result given. An excerpt weighted towards active compounds, which were near 4.8% of everything screened.

SMILES	hcDAF12 agonist	SMARCA2 activ	DAX1 inh-1	DAX1 inh-2	hgDAF12 agonist	ssDAF12 agonist	SMARCA2 conf	VP16 Luc act	hgDAF12 conf	LXR ag 2	others
CC1C(C(=O)Nc2ccccc2)CCCC1(C)C(=O)O (stereo not given)	-1	5	0	0	-1	-1	.	.	.	.
O=C(c1ccco1)N1CCc2ccccc21	3	8.5*	3	1	14*	-1	4	4	8	0
CCOC(=O)CCC(=O)Nc1ccc(S(=O)(=O)N2CCCC2)cc1	3	-3	1	-1	0	-2	.	.	.	.
Cc1cccc(NC(=O)c2cnc3sccn3c2=O)n1	1	6	1	1	3	-1	.	.	.	.
O=C(Nc1ccccc1)c1cc2ccccc2o1	13*	13*	3	-1	19*	1.9*	4	5	22*	1	LXRb hcDAF ctr=2;hcDAF12 ag=17*
Cc1ccsc1/C=N/Nc1nc2ccccc2[nH]1	9.9*	12*	3.7*	0	14*	-1	13*	15*	14*	1	LXRb hcDAF ctr=1;hcDAF12 ag=5
COC(=O)C1CCN(C(=O)c2oc3c(Cl)cc(C)cc3c2C)CC1	4	9.1*	2	1	14*	0	7	11*	16*	1
CCOc1cc(/C=N/NC(=O)C(=O)NC2CC2)cc(Br)c1O	-2	-2	0	2	-2	-1	.	.	.	.
CC1CCCCC1NC(=O)CSc1nnc(-c2ccco2)n1C (stereo not given)	-3	-4	0	0	-1	-1	.	.	.	.
O=c1c2c(nc3cc(-c4cccc(F)c4)[nH]n13)CCC2	4	12*	3	1	20*	0	8.0*	12*	17*	1
Cc1cc(C(=O)NC2CCCCC2)c(C)n1-c1ccc(F)cc1	5.8*	8.0*	3	0	14*	-1	5	11*	12*	1
Cc1ccc(S(=O)(=O)CCC(=O)OCC(=O)N(C)CC(=O)Nc2ccc(F)cc2)cc1	1	0	0	0	-1	0	.	.	.	.
COc1cccc(CNc2nc3ccccc3n2C)c1O	5	9.5*	2	4	15*	1.8*	11*	9.6*	19*	1
COc1ccc2c3n(nc2c1)CCN=C3c1cc(Cl)c(N)c(Cl)c1	0	3	0	0	0	-1	.	.	.	.
O=C(CCCc1nc2ccccc2s1)Nc1nccs1	1	-1	1	1	4	-1	.	.	.	.
CS(=O)(=O)c1ccc(C(=O)NC2CCOC2=O)cc1 (stereo not given)	0	-2	0	0	0	-1	.	.	.	.
O=C(CCc1nc2ccccc2s1)OCc1ccccc1	-1	-1	0	0	0	-1	.	.	.	.
COc1ccccc1-c1cnc2c(c1)C(=O)N([C@@H](C)CO)C[C@H](C)[C@H](CN(C)C)O2	-1	-4	0	0	2	-2	.	.	.	.
Nc1cccn2c(-c3ccc(Cl)cc3)cnc12	7.4*	9.3*	3	2	16*	1	15*	20*	18*	1	LXRb hcDAF ctr=1;hcDAF12 ag=10*
c1ccc(OCc2nc(-c3cccs3)no2)cc1	4	11*	2	2	16*	0	9.2*	6.6*	13*	0
O=C(N/N=C\c1ccccn1)c1ccccc1O	0	13*	0	1	15*	0	-10	11*	3	0
CN(C)c1ccc(NC(=O)Nc2cccc(Cl)c2)cc1	5	9.7*	2	3	17*	0	7	15*	16*	1
CSc1ccc(/C=C/C(=O)c2ccc(O)cc2)cc1	0	0	1	2	5	0	.	.	.	.
COc1ccc2nc(SCC(=O)Nc3ccccc3OC)[nH]c2c1	-2	-1	-1	0	-2	-2	.	.	.	.
O=C(NN=C1C2CC3CC1CC(Cl)(C3)C2)c1ccccn1	6.2*	9.1*	3	1	14*	0	7	2	5	0
SMILES	hcDAF12 agonist	SMARCA2 activ	DAX1 inh-1	DAX1 inh-2	hgDAF12 agonist	ssDAF12 agonist	SMARCA2 conf	VP16 Luc act	hgDAF12 conf	LXR ag 2	others
Cc1ccc(NC(=O)Cc2ccc(-c3ccccc3)cc2)nc1	3	0	0	1	2	-2	.	.	.	.
COc1ccc(CNC(=O)CSc2nc3ccc(OC)cc3[nH]2)cc1	-1	-1	0	2	-2	-1	.	.	.	.
COc1ccc2cc(-c3ccccc3)c(=O)oc2c1	3	9.7*	2	2	14*	1	3	9.2*	16*	1
O=C(NC1CCCCCC1)c1cc2ccccc2oc1=O	7.5*	8.9*	4.0*	1	13*	0.9*	6	12*	16*	1	LXRb hcDAF ctr=1;hcDAF12 ag=3
c1ccc(-n2cnc3cc(NCc4ccco4)ccc32)cc1	2	9.6*	4.5*	0	17*	-1	5	8.2*	9	0
CC(C)Cc1cc(C(=O)NCc2cccs2)no1	2	13*	4.3*	3	19*	1	7	14*	13*	0
N/C(=N\OC(=O)c1cccs1)c1ccccc1	7.4*	18*	1	2	16*	2.3*	12*	6.8*	15*	1	LXRb hcDAF ctr=1;hcDAF12 ag=3
CC(=O)Nc1ccc(S(=O)(=O)NCc2nnnn2-c2ccc(F)cc2)cc1	0	-1	-1	1	0	-1	.	.	.	.
